Compounds without any hit were thinned out: in the full panel of roughly 83,000, 20% have a hit.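 Assay: single dose, 48 h. Readout: percent growth (0 = no net growth; negative = cell death). Active: <10.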 Unmarked numbers belong to inactive results. The source made the active and inactive calls.
Columns and labels:
Test in all cases: NCI-60 one-dose screen, 48 h (100 = growth as untreated, 0 = no growth, -100 = all killed)
Details in all cases: 10 µM unless noted
RPMI-8226 leukemia = test system: RPMI-8226 leukemia
OVCAR-8 ovarian = test system: OVCAR-8 ovarian
OVCAR-5 ovarian = test system: OVCAR-5 ovarian
OVCAR-4 ovarian = test system: OVCAR-4 ovarian
SK-OV-3 ovarian = test system: SK-OV-3 ovarian
IGROV1 ovarian = test system: IGROV1 ovarian
OVCAR-3 ovarian = test system: OVCAR-3 ovarian
HS 578T breast = test system: HS 578T breast
NCI/ADR-RES ovarian = test system: NCI/ADR-RES ovarian
T-47D breast = test system: T-47D breast
BT-549 breast = test system: BT-549 breast
MDA-MB-435 melanoma = test system: MDA-MB-435 melanoma
SW-620 colon = test system: SW-620 colon
MCF7 breast = test system: MCF7 breast
HCT-116 colon = test system: HCT-116 colon
HCC-2998 colon = test system: HCC-2998 colon
KM12 colon = test system: KM12 colon

| Compound | growth (RPMI-8226 leukemia) | growth (OVCAR-8 ovarian) | growth (OVCAR-5 ovarian) | growth (OVCAR-4 ovarian) | growth (SK-OV-3 ovarian) | growth (IGROV1 ovarian) | growth (OVCAR-3 ovarian) | growth (HS 578T breast) | growth (NCI/ADR-RES ovarian) | growth (T-47D breast) | growth (BT-549 breast) | growth (MDA-MB-435 melanoma) | growth (SW-620 colon) | growth (MCF7 breast) | growth (HCT-116 colon) | growth (HCC-2998 colon) | growth (KM12 colon) |
| --- | --- | --- | --- | --- | --- | --- | --- | --- | --- | --- | --- | --- | --- | --- | --- | --- | --- |
| O=C(Nc1nc2ccc(C(F)(F)F)cc2s1)c1cc(Cl)ccc1O | -5.53% (active) | 12.9% | 28% | 20.2% | -16.2% (active) | 30.8% | 8.08% (active) | 5.64% (active) | -4.36% (active) | -5.13% (active) | -8.57% (active) | 10.2% | 12.8% | -1.08% (active) | 4.81% (active) | 10.9% | 8.91% (active) |
| CNc1cccc2c1C(=O)c1cccc(N)c1C2=O | 38.9% | 64.5% | 73.8% | 57.6% | 60.5% | 67.5% | 32.2% | 19.4% | 85% | 45.9% | 30.8% | 36.1% | 63.1% | 25% | 31.5% | 93.9% | 35.8% |
| COC1=CC2C=C(C3N(c4ccccc4)NC(=O)[C@@H]4CCCN34)C(=O)NC2C=C1 (stereo partly drawn) | 110% | 110% | 107% | 96.8% | 104% | 105% | 104% | 99% | 101% | 99% | 97.4% | 97% | 105% | 94.1% | 93.8% | 94.8% | 100% |
| NS(=O)(=O)c1ccc(-n2nc(-c3ccccc3)ccc2=O)cc1 | 109% | 101% | 113% | 117% | 99.6% | 72.3% | 112% | 106% | 103% | 93.8% | 123% | 113% | 108% | 96% | 102% | 108% | 99.6% |
| CCN1CCC[C@H]1c1cc(O)c2c(c1OC)C[C@H]1C[C@H]3[C@H](N)C(=O)C(C(N)=O)=C(O)[C@@]3(O)C(=O)C1=C2O | -18.8% (active) | -0.399% (active) | 4.81% (active) | -0.794% (active) | -1.89% (active) | -5.97% (active) | 2.36% (active) | -3.05% (active) | 9.29% (active) | -8.2% (active) | -3.73% (active) | -4.48% (active) | 1.96% (active) | 0.852% (active) | -4.51% (active) | -6.34% (active) | 5.97% (active) |
| CSc1nc(-c2cccs2)c2c(N)[nH]nc2n1 | 112% | 102% | 106% | 108% | 89.9% | 111% | 109% | 106% | 102% | 90.3% | 96.4% | 117% | 119% | 94.3% | 92.2% | 107% | 48.8% |
| CCOC(=O)/C=C1\SC(=Nc2ccc(C#N)cc2)N(CCN2C(=O)/C(=C/C(=O)OCC)SC2=Nc2ccc(C#N)cc2)C1=O | -26.8% (active) | 5.38% (active) | 84.4% | 50.8% | 85.4% | 23.7% | 7.13% (active) | 63.7% | 43.7% | 21.1% | 32.5% | 72.6% | 9.61% (active) | 24.4% | 4.59% (active) | 20.6% | 23.2% |
| C#Cc1ccccc1NC(=O)c1sc2nc3c(cc2c1N)CCCCCC3 | 56.4% | 75.7% | 93.1% | -19% (active) | 36.9% | 74.5% | 30.9% | 8.22% (active) | 67.4% | 49.7% | 37.3% | 74.5% | 27.6% | 58.4% | 75.5% | 104% | 42.7% |
| CC1(C)Cc2c(Br)c(Br)c(Br)c(OCC(O)CN3CCOCC3)c2O1 (stereo not drawn) | 20.8% | 88.9% | 99.7% | 99.5% | 110% | -83.4% (active) | 57% | 98.1% | 81.2% | 108% | 78% | 87.5% | 94.5% | 114% | 77.9% | 95.9% | 95% |

Reference: PubChem BioAssay (NCI)
